Screen size: about 5,500 compounds; about 2,000 (36%) were called active. Not shown: some 18% with an inconclusive outcome. This is one part of the list. Values without a mark were called inactive. No stated cut-off is given here; in the data, active means normalized growth mostly below about 0.91 (no sharp cut-off); inconclusive means no clear call, values can overlap the other calls; inactive means mostly above about 0.92.
Experiment: chemical genetic growth profiling, strain panel (AID 1159580);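 further: tested at 20 µM; growth read once vehicle control cultures reached saturation at 30 °C; 1 = growth at the plate median or of vehicle wells; lower values mean less growth of the strain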
Conditions: S. cerevisiae deletion strains, growth OD

Question: What does the source list for `O=C(NCc1ccncc1)c1ccc(-n2cccn2)cc1`?
Answer: normalized growth (locus YAR019C, strain CDC15, active compounds read low): 0.989; normalized growth (locus YBL105C, strain PKC1, active compounds read low): 0.984; normalized growth (locus YBR135W, strain CKS1, active compounds read low): 0.982; normalized growth (locus YBR136W, strain MEC1, active compounds read low): 0.982; normalized growth (locus YBR160W, strain CDC28, active compounds read low): 0.984; normalized growth (locus YDL017W, strain CDC7, active compounds read low): 0.992; normalized growth (locus YDL028C, strain MPS1, active compounds read low): 0.983; normalized growth (locus YDL101C, strain DUN1, active compounds read low): 0.982; normalized growth (locus YDL108W, strain KIN28, active compounds read low): 0.982; normalized growth (locus YDL132W, strain cdc53, active compounds read low): 0.984; normalized growth (locus YDL214C, strain PRR2, active compounds read low): 0.972; normalized growth (locus YDR052C, strain DBF4, active compounds read low): 0.987; normalized growth (locus YDR054C, strain cdc34, active compounds read low): 0.988; normalized growth (locus YDR226W, strain ADK1, active compounds read low): 0.983; normalized growth (locus YDR477W, strain SNF1, active compounds read low): 0.972; normalized growth (locus YER123W, strain YCK3, active compounds read low): 0.941; normalized growth (locus YER133W, strain GLC7, active compounds read low): 0.969; normalized growth (locus YFL009W, strain cdc4, active compounds read low): 0.981; normalized growth (locus YFL029C, strain CAK1, active compounds read low): 0.988; normalized growth (locus YFR003C, strain YPI1, active compounds read low): 0.98; normalized growth (locus YFR019W, strain FAB1, active compounds read low): 0.962; normalized growth (locus YFR028C, strain CDC14, active compounds read low): 0.979; normalized growth (locus YGR040W, strain KSS1, active compounds read low): 0.96; normalized growth (locus YGR052W, strain FMP48, active compounds read low): 1; normalized growth (locus YGR092W, strain DBF2, active compounds read low): 0.985; normalized growth (locus YHR030C, strain SLT2, active compounds read low): 1.11; normalized growth (locus YHR079C, strain IRE1, active compounds read low): 1.1; normalized growth (locus YHR082C, strain KSP1, active compounds read low): 1.05; normalized growth (locus YHR205W, strain SCH9, active compounds read low): 0.985; normalized growth (locus YIL147C, strain SLN1, active compounds read low): 0.982; normalized growth (locus YJL095W, strain BCK1, active compounds read low): 0.981; normalized growth (locus YJL128C, strain PBS2, active compounds read low): 0.953; normalized growth (locus YJL157C, strain FAR1, active compounds read low): 0.973; normalized growth (locus YJR016C, strain ILV3, active compounds read low): 0.984; normalized growth (locus YJR066W, strain TOR1 (second series), active compounds read low): 0.971; normalized growth (locus YJR066W, strain TOR1, active compounds read low): 1.09; normalized growth (locus YKL048C, strain ELM1, active compounds read low): 0.959; normalized growth (locus YKL067W, strain YNK1, active compounds read low): 0.972; normalized growth (locus YKL101W, strain HSL1, active compounds read low): 0.962; normalized growth (locus YKL193C, strain SDS22, active compounds read low): 0.976; normalized growth (locus YKL203C, strain TOR2, active compounds read low): 1.03; normalized growth (locus YLR113W, strain HOG1, active compounds read low): 0.854 (active); normalized growth (locus YLR133W, strain CKI1, active compounds read low): 0.955; normalized growth (locus YLR403W, strain SFP1, active compounds read low): 0.99; normalized growth (locus YML070W, strain DAK1, active compounds read low): 0.954; normalized growth (locus YMR001C, strain CDC5, active compounds read low): 0.984; normalized growth (locus YMR205C, strain PFK2 (second series), active compounds read low): 0.973; normalized growth (locus YMR277W, strain FCP1, active compounds read low): 0.978; normalized growth (locus YNL006W, strain LST8, active compounds read low): 0.993; normalized growth (locus YNL020C, strain ARK1, active compounds read low): 0.974; normalized growth (locus YNL161W, strain CBK1, active compounds read low): 0.985; normalized growth (locus YNL183C, strain NPR1, active compounds read low): 1.02; normalized growth (locus YNL207W, strain RIO2, active compounds read low): 0.981; normalized growth (locus YNL222W, strain SSU72, active compounds read low): 0.982; normalized growth (locus YNL307C, strain MCK1 (second series), active compounds read low): 0.966; normalized growth (locus YOL078W, strain AVO1, active compounds read low): 0.981; normalized growth (locus YOL136C, strain PFK27, active compounds read low): 0.928; normalized growth (locus YOR061W, strain CKA2, active compounds read low): 0.965; normalized growth (locus YOR119C, strain RIO1, active compounds read low): 1.02; normalized growth (locus YOR231W, strain MKK1, active compounds read low): 0.95; normalized growth (locus YOR329C, strain SCD5, active compounds read low): 0.986; normalized growth (locus YPL031C, strain PHO85, active compounds read low): 0.964; normalized growth (locus YPL153C, strain RAD53, active compounds read low): 0.969; normalized growth (locus YPL204W, strain HRR25, active compounds read low): 0.935; normalized growth (locus YPL209C, strain IPL1, active compounds read low): 0.984; normalized growth (locus YPL256C, strain CLN2, active compounds read low): 1.02; normalized growth (locus YPR025C, strain CCL1, active compounds read low): 0.987; normalized growth (locus YPR106W, strain ISR1, active compounds read low): 0.982; normalized growth (locus YPR111W, strain DBF20, active compounds read low): 0.968; normalized growth (strain NNK1, active compounds read low): 0.984; normalized growth (strain TSCII, active compounds read low): 0.981

— PubChem BioAssay AID1159580 (chemical genetic matrix, 2015)
